Screens: PubChem BioAssay, National Center for Advancing Translational Sciences (NCATS)
In the library only some 4.7% were active in any assay of this set; here they are far more common.
D1 agonist = activates the human D1 dopamine receptor. HEK293 T-REx D1 cells, calcium flux, agonist mode. activation, % at 2 µM. 1% of 360,000 active. AID 504660
Target sequence (P21728 whole entry, looked up): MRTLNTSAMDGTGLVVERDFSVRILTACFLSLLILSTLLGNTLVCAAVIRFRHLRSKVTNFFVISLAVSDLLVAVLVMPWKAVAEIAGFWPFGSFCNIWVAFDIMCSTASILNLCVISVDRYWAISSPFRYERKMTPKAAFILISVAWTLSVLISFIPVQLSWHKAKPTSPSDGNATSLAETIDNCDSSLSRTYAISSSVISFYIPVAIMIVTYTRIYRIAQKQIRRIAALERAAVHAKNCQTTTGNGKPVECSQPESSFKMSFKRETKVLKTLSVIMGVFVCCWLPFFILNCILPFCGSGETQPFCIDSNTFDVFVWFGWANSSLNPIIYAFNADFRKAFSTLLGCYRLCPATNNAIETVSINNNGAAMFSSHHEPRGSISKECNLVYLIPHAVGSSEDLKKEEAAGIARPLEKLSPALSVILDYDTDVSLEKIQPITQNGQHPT
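Inducible HEK293 T-REx D1 cells, force-coupled to calcium signalling, were plated at 4000 cells/well with tetracycline and held overnight at 30 C. After no-wash calcium dye loading, compound-evoked calcium rise over 180 s flagged agonists.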
TRHR PAM = allosteric enhancers of human TRH receptor; P34981; TRHR cells, fluo-8 calcium fluorescence, EC20 TRH enhancement; 0.66% of 360,000 active; AID 493056; enhancement, % at 2 µM; in the data active = enhancement above about 30%
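Enhancer read-out: after compound pinning and an initial kinetic agonist-mode read, an EC20 of TRH (10 nM final) was injected and fluo-8 calcium signal (Ex 480/Em 530) followed at 1 s/cycle for 100 cycles in TRHR-expressing cells.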
D1 potentiator = human D1 dopamine receptor positive modulation. P21728. HEK293 TREx D1 cells, calcium flux, dopamine EC20 potentiation. potentiation, % at 10 µM. 0.036% of 360,000 active. AID 504651; in the data active = potentiation above about 30%
TRHR ag = TRH receptor (human) agonism; TRHR cells, calcium flux fluo-8, FDSS agonist mode; activation, % at 2 µM; 0.18% of 360,000 active
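Read-out: compound-evoked intracellular calcium rise in TRHR cells, fluo-8 dye, kinetic FDSS fluorescence at 1 s/cycle following a 10-cycle baseline. Cells cultured overnight before dye loading (30 min–1.5 h, RT).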
D1 antagonist = antagonists of human D1 dopamine receptor; P21728; HEK293 TREx D1 cells, calcium flux, dopamine EC80; active compounds read low; activity change, negative = inhibition, % at 10 µM; 3.2% of 360,000 active; in the data active = activity change below about -30%
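Inducible Hek293 Trex D1 cells (tetracycline, overnight, 30 C). Calcium dye 30–90 min RT. Antagonist mode: EC80 dopamine added after 180 s compound read.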
Large screens that a line does not name were inactive; ! = not confirmed by another sample. Cut-off read from the data, not from the text of the source, unless noted: active = activation above about 30%; inactive = the rest.

Clc1ccc(C2=NNC(=NCc3ccccc3)SC2)cc1	none
COc1cccc(CNC(=O)C(NS(=O)(=O)c2ccc3c(c2)oc(=O)n3C)C(C)C)c1 (stereo not given)	none
CC1(C)CC(NC(=O)C(c2ccccc2)c2ccccc2)CC(C)(C)N1	D1 antagonist -32
Cn1cnc(S(=O)(=O)N2CCC(C(=O)N3CCN(c4ccccc4F)CC3)CC2)c1	none
Cc1ccc2onc(CC(=O)N(C)c3ccccc3)c2c1	none
Nc1ncc(S(=O)(=O)Nc2ccc(F)cc2F)cn1	none
Cc1ccc(/C=C2/NC(=O)N(Cc3ccccc3)C2=O)s1	D1 antagonist -40
C=CCNC(=O)C1CCC(=O)N1S(=O)(=O)c1ccc(C)cc1 (stereo not given)	none
CC(=O)N1CC(C)Sc2ccc(S(=O)(=O)NCCc3ccc(C)cc3)cc21 (stereo not given)	D1 agonist 31
Cc1nn(-c2ccc(N3CCOCC3)nn2)c(C)c1CCC(=O)NCc1ccc(F)cc1	TRHR PAM 34!
CCCCOC(=O)c1cccc(NC(=O)c2cc3ccccc3o2)c1	D1 agonist 30
COc1ccc(/C=C2\CCC/C(=C\C=N\N(C)C)C2=O)cc1	D1 antagonist -35
O=C(Cn1c(=O)nc(-c2ccccc2F)c2cc(Cl)ccc21)NCCCc1ccccc1	none
CC(=O)c1sc(-c2ccc(F)cc2)cc1NS(=O)(=O)c1ccccc1	D1 antagonist -41
N#CC1CC(c2ccc([N+](=O)[O-])cc2)=NN1c1ccc([N+](=O)[O-])cc1 (stereo not given)	D1 agonist 34
Cc1ccc(CCNC(=O)c2ccc(NC(=O)N3CCSc4ccccc43)cc2)cc1	none
COc1ccc(CNC(=O)c2ccccc2SC)cc1	none
CC(C)c1nc2oc3ccccc3c(=O)c2c(=O)n1-c1ccccc1	D1 agonist 53.9
CN1C(=O)c2ccccc2Sc2ccc(NC(=O)N3CCN(c4cccc(Cl)c4)CC3)cc21	none
CC(C)COc1ccc(C(=O)Nc2scc(-c3ccc(Br)cc3)c2C(=O)OC(C)C)cc1	TRHR PAM 31
CC(Sc1nnnn1-c1ccccc1)C(=O)Nc1ccc(N2CCN(C)CC2)cc1 (stereo not given)	D1 antagonist -37
O=c1n(Cc2cccc(F)c2)c2ccccc2c2nc(-c3ccccc3)nn12	D1 antagonist -53
COc1ccc2c(Sc3ccccc3)c(C(=O)NCc3cc(Br)ccc3OC)[nH]c2c1	none
COc1ccccc1CN1CC(C(=O)N(C)CCc2nc3ccc(F)cc3[nH]2)CCC1=O (stereo not given)	none
Cc1cc(=O)n(CC(=O)N2CCN(c3ccccc3F)CC2)c2c1c(C)nn2C	D1 antagonist -30
CC(=O)c1ccc(N2CCN(C(=O)Nc3ccc(F)cc3)CC2)cc1	none
O=[N+]([O-])c1ccc2c(c1)C(N1CCOCC1)/C(=C/COc1ccc(F)cc1)O2 (stereo not given)	none
CC(=O)c1cccc(NC(=O)Nc2nc(C)cc(C)n2)c1	TRHR PAM 33
CCCN(CCC)CCCNC(=O)c1cc2c(=O)[nH]c3ccccc3c2s1	none
CCCCOc1ccc(CNC(=O)c2cnc3sc(N4CCOCC4)nn3c2=O)cc1	none
COc1cccc(NC(=O)COc2ccc(Br)c(C)c2)c1	D1 antagonist -37
CN(C)C(CNC(=O)c1ccc(-c2ccccc2)cc1)c1ccccc1 (stereo not given)	TRHR PAM 31
Cc1cc(Cl)ccc1OCCCC(=O)NNC(=O)c1ccncc1	none
CCN(CC)CCNC(=O)c1[nH]c2ccc(OCc3ccccc3)cc2c1C	D1 agonist 126, D1 antagonist -64
CC(C)C1C(=O)CC(c2ccccc2)NC1c1ccccc1 (stereo not given)	none
CCOc1ccc(CNC(=O)CN2C(=O)CSc3c2c(C)nn3-c2ccccc2)cc1	none
Cc1ccc(C(=O)c2cn[nH]c2-c2cc(Cl)ccc2O)cc1	D1 agonist 58
CCOC(=O)C1(C)C=C(Nc2ccc(C)cc2)C(=O)N1c1ccccc1 (stereo not given)	none
CN(CCOc1ccccc1)CC(=O)Nc1ccc([N+](=O)[O-])cc1Cl	none
O=C(NCCS(=O)(=O)NCc1ccccc1Cl)c1ccc2c(c1)OCO2	D1 antagonist -35
Cc1cc(C)n(C(=O)CCCCCCCC(=O)n2nc(C)cc2C)n1	none
COC(=O)c1cc(Cl)cc(Cl)c1OS(=O)(=O)N(C)C	D1 antagonist -30
Cc1ccc(Nc2ccc(-n3ccnc3)nn2)cc1C	none
COc1ccc(Br)cc1/C=c1\sc2nc(-c3ccco3)nn2c1=O	none
O=C(NCC1CCCO1)c1ccc(NC(=O)c2ccc([N+](=O)[O-])cc2)cc1 (stereo not given)	none
O=C(CCC(=O)N1CCCC1)Nc1ccc(Cl)c(Cl)c1	D1 antagonist -33
NC(=O)C[n+]1cccc(CNC(=O)c2ccc(OC(F)F)cc2)c1	D1 antagonist -30
O=C(NCc1ccccc1)c1c(Cl)nc(Cl)c(Cl)c1Cl	D1 antagonist -42
CCCCn1c(CN2CCN(c3cccc(Cl)c3)CC2)nc2c1c(=O)n(C)c(=O)n2C	D1 antagonist -31.4
Cc1cccc(CCNC(=O)C2CCCN(S(=O)(=O)c3ccc4c(c3)oc(=O)n4C)C2)c1 (stereo not given)	D1 antagonist -50
Cc1ccc(CCNC(=O)CN(C)S(=O)(=O)c2ccc3c(c2)c(=O)n(C)c(=O)n3C)cc1	TRHR PAM 40
COc1ccc(/C=N\NC(=O)CC(=O)Nc2cccc(Cl)c2)cc1OC	D1 antagonist -51
Cn1cnc(C(=O)N2CCN(C(=O)OC(C)(C)C)CC2)c1C(=O)N1CCN(C(=O)OC(C)(C)C)CC1	none
COc1ccc(CCC(=O)NCCS(=O)(=O)N2CCN(c3ccccc3F)CC2)cc1	none
C/C=C/c1ccc(OCC(=O)Nc2ccc(OC)c(OC)c2)c(OC)c1	D1 antagonist -38.0
C=CCn1c(SC(C)CC)nc(O)cc1=O (stereo not given)	D1 agonist 140
CCN(c1ccccc1)S(=O)(=O)c1ccc(C(=O)Nc2cccc(C)n2)cc1	D1 antagonist -35.2
O=C(CN1CCN(c2cccc(Cl)c2)CC1)NCc1ccccc1	none
COc1ccc(C)cc1NC(=O)N1CCN(c2nnc(C)c3c(C)n(-c4ccccc4)nc23)CC1	none
Cc1cc(=O)c(C(=O)Nc2cccc(C(=O)NC3CC3)c2)nn1-c1ccccc1Cl	none
Cc1cc(C)cc(NC(=O)C2CCCN(c3nnc(-n4c(C)ccc4C)s3)C2)c1 (stereo not given)	none
O=C(C1CCCN(S(=O)(=O)c2ccc(Br)s2)C1)N1CCN(c2ccc(F)cc2)CC1 (stereo not given)	none
N#CC1=C(N)SC(N)=C(C#N)C1CCC1CCCCC1	D1 agonist 42.7
CN(C)c1cc(Nc2ccc(O)cc2)c([N+](=O)[O-])c2nonc12	none
COc1ccccc1CNC(=O)CCCCn1c(=O)c2ccccc2n(Cc2ccccc2C)c1=O	none
